Sampled rows, rich in hits. Any-hit rate of the full collection: about 7.6%.
PLAP activator: PLAP enzyme activators, biochemical, luminescence, HTS; AID 696, 2007; activation fold at 20 µM; purified PLAP enzyme, luminescent substrate read-out; active compounds read high; 96,000 tested, 1.2% active; in the data active means activation fold above about 2
M1 antag: antagonists of rat M1 muscarinic receptor | AID 628, 2007 | B-score at 10 µM | CHO-M1 cells, Fluo-4 calcium, ACh EC80 antagonist mode; active compounds read low | 64,000 tested, 3.4% active;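 active means calcium fluorescence response, raw or row-and-column corrected B-score, differing from the plate sample mean either way at a set confidence level, mostly lower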
M1 ag: M1 muscarinic receptor agonists, primary screen, CHO-M1 cells, Fluo-4 calcium, agonist mode. Muscarinic acetylcholine receptor M1. Fluo-4 calcium fluorescence; active compounds read high. B-score at 10 µM. 64,000 tested, 3% active. AID 626, 2007;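 active means fluorescence rise, raw or as B-score row- and column-corrected plate score, outside the 99.7% band of its plate's samples, either direction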
Cav3 T inh: Cav3.2 calcium influx blockers – cell-based, Fluo-4 calcium fluorescence, FDSS, MLSMR library, primary screen; 100,000 tested, 4% active; Cav3.2-expressing cells; active compounds read low; B-score at 10 µM; AID 449739, 2010;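 active means single-dose well whose peak fluorescence ratio is a statistical outlier from its plate by either plate-standardised score or position-corrected B-score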
Target sequence (O95180 whole entry, looked up): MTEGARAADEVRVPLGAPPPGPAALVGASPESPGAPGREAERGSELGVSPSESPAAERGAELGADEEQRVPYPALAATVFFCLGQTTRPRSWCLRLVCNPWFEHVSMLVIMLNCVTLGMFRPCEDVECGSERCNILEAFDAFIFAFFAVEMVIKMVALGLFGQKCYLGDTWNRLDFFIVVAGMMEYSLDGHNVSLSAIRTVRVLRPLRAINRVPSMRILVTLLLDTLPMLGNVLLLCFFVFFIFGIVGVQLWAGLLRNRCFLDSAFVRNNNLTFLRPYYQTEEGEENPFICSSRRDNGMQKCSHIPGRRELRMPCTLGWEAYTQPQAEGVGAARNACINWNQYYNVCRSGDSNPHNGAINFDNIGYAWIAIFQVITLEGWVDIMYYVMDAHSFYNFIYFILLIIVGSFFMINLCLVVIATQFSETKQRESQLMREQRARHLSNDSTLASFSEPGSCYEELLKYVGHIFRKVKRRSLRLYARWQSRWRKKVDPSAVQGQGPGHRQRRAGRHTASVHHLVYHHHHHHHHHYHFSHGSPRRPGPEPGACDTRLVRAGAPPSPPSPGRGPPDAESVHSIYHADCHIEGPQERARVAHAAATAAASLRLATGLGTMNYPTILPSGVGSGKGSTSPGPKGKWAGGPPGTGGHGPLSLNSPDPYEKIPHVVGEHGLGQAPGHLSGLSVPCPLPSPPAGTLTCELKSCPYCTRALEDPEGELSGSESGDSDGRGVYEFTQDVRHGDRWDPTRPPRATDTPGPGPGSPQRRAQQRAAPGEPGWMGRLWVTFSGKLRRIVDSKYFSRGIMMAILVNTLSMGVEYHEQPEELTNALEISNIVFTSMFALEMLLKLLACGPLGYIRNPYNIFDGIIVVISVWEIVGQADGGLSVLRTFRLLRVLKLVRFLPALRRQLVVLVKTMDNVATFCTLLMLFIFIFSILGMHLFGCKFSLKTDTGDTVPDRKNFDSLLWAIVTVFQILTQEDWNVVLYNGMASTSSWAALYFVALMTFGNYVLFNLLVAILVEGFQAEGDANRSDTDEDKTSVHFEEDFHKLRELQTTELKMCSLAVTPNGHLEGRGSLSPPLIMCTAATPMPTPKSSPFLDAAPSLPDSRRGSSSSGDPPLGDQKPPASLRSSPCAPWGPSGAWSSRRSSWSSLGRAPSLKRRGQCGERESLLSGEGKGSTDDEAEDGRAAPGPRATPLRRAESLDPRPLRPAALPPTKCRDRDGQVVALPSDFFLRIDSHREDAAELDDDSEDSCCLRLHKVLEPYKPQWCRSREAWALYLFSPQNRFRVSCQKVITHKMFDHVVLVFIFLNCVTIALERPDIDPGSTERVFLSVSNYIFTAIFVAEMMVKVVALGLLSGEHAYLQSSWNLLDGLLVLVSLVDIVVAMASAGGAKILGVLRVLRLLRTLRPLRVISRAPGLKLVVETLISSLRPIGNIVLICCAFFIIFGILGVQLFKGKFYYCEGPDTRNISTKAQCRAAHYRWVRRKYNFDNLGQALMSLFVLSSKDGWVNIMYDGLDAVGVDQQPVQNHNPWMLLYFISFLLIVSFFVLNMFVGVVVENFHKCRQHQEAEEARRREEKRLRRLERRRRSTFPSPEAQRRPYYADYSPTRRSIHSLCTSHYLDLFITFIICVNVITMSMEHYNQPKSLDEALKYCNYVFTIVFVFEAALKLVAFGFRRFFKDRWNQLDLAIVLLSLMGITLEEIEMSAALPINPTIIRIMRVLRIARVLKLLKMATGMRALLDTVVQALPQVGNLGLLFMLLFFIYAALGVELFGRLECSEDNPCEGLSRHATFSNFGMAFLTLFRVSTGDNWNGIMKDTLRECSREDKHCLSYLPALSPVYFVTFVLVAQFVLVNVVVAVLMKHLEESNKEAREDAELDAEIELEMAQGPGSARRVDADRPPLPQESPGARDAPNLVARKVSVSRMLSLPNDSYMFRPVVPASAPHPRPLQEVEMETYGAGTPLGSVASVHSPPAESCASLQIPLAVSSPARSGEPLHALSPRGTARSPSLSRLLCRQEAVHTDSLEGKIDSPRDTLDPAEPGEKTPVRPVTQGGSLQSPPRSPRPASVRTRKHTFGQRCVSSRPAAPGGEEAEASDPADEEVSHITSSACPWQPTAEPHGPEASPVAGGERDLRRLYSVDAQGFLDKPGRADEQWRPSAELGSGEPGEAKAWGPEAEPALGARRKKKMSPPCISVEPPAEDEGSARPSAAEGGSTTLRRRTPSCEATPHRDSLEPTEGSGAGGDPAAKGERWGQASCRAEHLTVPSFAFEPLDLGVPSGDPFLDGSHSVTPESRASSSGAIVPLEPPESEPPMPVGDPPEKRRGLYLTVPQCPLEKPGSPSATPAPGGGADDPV
* = called active by the depositor; nt = no result shown.

SMILES	PLAP activator	M1 antag	M1 ag	Cav3 T inh
N#C/C(=C\c1ccc(N2CCOCC2)o1)c1nc2ccccc2[nH]1	0.9	nt	nt	-5.8*
COc1ccc(Cl)cc1N(C)C(=O)CCc1nc(-c2ccc(C)cc2)no1	1.6	0.11	-0.05	-5.7*
O=c1/c(=C/c2cn(-c3ccccc3)nc2-c2ccc(F)cc2)sc2nc3ccccc3n12	1.1	nt	nt	-0.28
NC(=O)NC(CCC(=O)O)C(=O)O (centres undefined)	nt	nt	nt	-0.37
CCn1cc(-c2nnnn2-c2ccc(Cl)cc2)c(=O)c2ccccc21	1.1	nt	nt	0.028
COc1ccc(S(=O)(=O)N(CC(C)C)CC(C)C)c2cccnc12	1.6	nt	nt	0.011
CCCCNC(=O)CN(CCc1ccccc1)S(C)(=O)=O	1	nt	nt	-5.3*
CCC(CO)n1c(SCc2cc(=O)oc3cc(C)ccc23)nc2ccccc2c1=O (centres undefined)	2.7*	nt	nt	-3.5
O=c1[nH]c(CN(CCO)CCO)nc2c1C1(CCCCC1)Cc1ccccc1-2	nt	0.38	1	-11*
C=C1CCN([C@@H](Cc2ccccc2)C(=O)NC2CCN(Cc3ccccc3)CC2)S(=O)(=O)c2ccccc21	nt	nt	nt	1.5
Cc1ccc(CNCc2cc3c(C(C)(C)C)nn(-c4ccccc4)c3[nH]c2=O)cc1	2.1*	nt	nt	-0.19
O=C(CSc1nc2ccccc2[nH]1)Nc1cc(C(F)(F)F)ccc1N1CCOCC1	1.3	0.22	0	-6.9*
COc1ccc(CCNc2oc(COc3ccc(F)cc3)nc2C#N)cc1	0.8	-0.08	0.96	-3.5
CC1(C)OC(=O)C(=NNc2ccc(Cl)cc2)C(=O)O1	0.9	nt	nt	-0.43
Cc1cc(C)nc(NC2=NCC(=O)N2c2cccc(Cl)c2)n1	2.1*	0.58	-0.28	-0.43
COc1ccc(Cn2c(SC)nc3ccccc32)cc1[N+](=O)[O-]	0.9	nt	nt	0.15
CCOc1cccc(NC(=O)C2CC(=O)N(C)C(=Nc3ccccc3)S2)c1 (centres undefined)	1.1	-0.99	1.4	-4.5*
Cc1ccc(OCc2nc(C#N)c(NCCCn3ccnc3)o2)cc1	1.2	-1.5	-0.066	-0.22
O=C(Oc1ccc(Cl)c2cccnc12)N1CCOCC1	0.9	0.59	0.39	0.34
COC(=O)c1cccc(-n2nnnc2SCC(=O)Nc2nc3c(s2)CCCC3)c1	1.2	-0.032	-0.76	-4.8*
Cn1c(=O)c2c(nc(NCc3ccc4c(c3)OCO4)n2Cc2ccccc2F)n(C)c1=O	0.9	-0.076	-0.67	-0.87
CCN(CC)c1ccc2cc(-c3nnc(-c4ccccc4)o3)c(=O)oc2c1	nt	nt	nt	-11*
COCCn1c(SCc2ccccc2Cl)nc2c1c(=O)[nH]c(=O)n2C	1.1	-0.4	-2.1	0.86
Cn1c(=O)c2c(nc(NC3CCCCC3)n2CC(=O)C23CC4CC(CC(C4)C2)C3)n(C)c1=O	nt	0.49	1.7	-5.8*
O=C(N/N=C/c1ccc(Br)o1)/C(=C/c1ccc([N+](=O)[O-])cc1)NC(=O)c1ccccc1	1.4	nt	nt	-4.9*
SMILES	PLAP activator	M1 antag	M1 ag	Cav3 T inh
CCOc1cc(NC2CS(=O)(=O)CC2O)c(OCC)cc1NC(=O)c1ccccc1 (centres undefined)	1	2.6*	-0.4	0.84
CCc1ccc2[nH]c(=O)c(CN(Cc3ccccc3OC)C(=O)Nc3ccccc3OC)cc2c1	1.3	nt	nt	-5.2*
Cn1c(-c2nnn(-c3ccc(F)cc3)n2)cc2ccccc21	nt	nt	nt	-0.0073
O=C(CN1CCN(c2ccccc2)CC1)Nc1cccc(C(F)(F)F)c1	0.9	0.38	-0.02	1
COc1ccc(OC)c(N(CC(=O)N2CCN(c3cc(Cl)ccc3C)CC2)S(C)(=O)=O)c1	1.7	-0.0038	-0.52	-2.9
O=C(CSCc1ccc(Cl)cc1)Nc1ccc2c(c1)OCCO2	1	nt	nt	-3
O=C1N(CC(=O)N2CCc3ccccc32)CCN1Cc1ccccc1Cl	0.8	1	0.73	-3.5*
Cc1nn(CCC(=O)NNC(=S)Nc2ccc(Cl)cc2)c(C)c1[N+](=O)[O-]	nt	nt	nt	-1.2
CCOC(=O)C1=C(CC)Nc2ccccc2N=C1NC(=O)c1cc(S(=O)(=O)N(C)C)ccc1Cl	0.8	nt	nt	0.066
S=C(Nc1ccccn1)c1ccccn1	2.4*	0.17	-0.054	nt
COc1cccc(NC(=O)c2ccc(CN3CCOCC3)cc2)c1	0.9	0.68	-1	0.56
Cc1ccc(C)c(NS(=O)(=O)c2cc(C(=O)Nc3cccc(N(C)S(C)(=O)=O)c3)ccc2C)c1	1.3	nt	nt	-4.4*
Cc1ccc(CNC(=O)CS(=O)(=O)CC(=O)O)cc1	0.9	nt	nt	-0.22
CCOc1cc(/C=N/NC(=O)CNc2cccc(C)c2)ccc1OC(=O)c1ccccc1	1	nt	nt	-3.9*
CC(C)c1ccc(CN2CCC(C(=O)NCc3cccnc3)CC2)cc1	1.4	nt	nt	0.77
Cn1c(SCC(=O)N2CCN(c3ccccc3)CC2)nnc1-c1cc2ccccc2o1	1	0.17	1	-0.38
Cc1cc(Br)ccc1NCc1ccccn1	0.9	nt	nt	-0.12
CCC(=O)NS(=O)(=O)c1ccc(-c2c(-c3ccccc3)noc2C)cc1	nt	nt	nt	-0.38
Cc1ccc(S(=O)(=O)N2CCCC(C(=O)NCc3ccccn3)C2)cc1 (centres undefined)	1.4	0.31	1.1	nt
COc1ccc2nc(Nc3nc(C)c(CCC(C)C)c(=O)[nH]3)nc(C)c2c1	2.3*	-0.26	-0.63	-5.4*
O=S(=O)(c1ccccc1)c1cnc(-c2cccnc2)nc1-c1ccccc1	0.9	nt	nt	nt
O=C(C1CCCN(S(=O)(=O)c2ccc(Cl)cc2)C1)N(Cc1cccs1)C1CC1 (centres undefined)	1	-0.36	-0.31	-5.6*
Cc1cccc(C(=O)/C=C2/c3ccccc3CC(C)(C)N2C)c1	1.5	nt	nt	-4.2*
CCOc1ccccc1C(=O)N1c2ccccc2Sc2ccccc21	1.4	nt	nt	-5.6*
CCOC(=O)CSc1nnc(CNC(=O)c2cc(OCC)c(OCC)c(OCC)c2)n1C	1.2	-0.71	0.59	-0.67
SMILES	PLAP activator	M1 antag	M1 ag	Cav3 T inh
COc1ccccc1NS(=O)(=O)c1cc(C(=O)NCCN2CCOCC2)ccc1Cl	1.1	-0.49	0.75	0.88
C(=C\c1ccccc1)/CSc1nnc(-c2ccccn2)n1Cc1ccco1	1.2	-0.46	-1	-5.5*
CCOC(=O)c1ccc(N2C(=O)c3n[nH]c(C)c3C2c2ccco2)cc1 (centres undefined)	2.7*	0.58	0.18	-1.5
Cc1cc(C)cc(N(C(=O)Cc2cccs2)C(C(=O)NC2CCCCC2)c2ccccn2)c1 (centres undefined)	1.1	nt	nt	-5.3*
Cc1ccc(C(=O)c2cn[nH]c2-c2ccccc2O)cc1	2*	nt	nt	-1
COc1cccc(Cn2cnc3c(NS(=O)(=O)c4cc(Cl)ccc4Cl)c(C)c(C)cc32)c1	1.4	nt	nt	-5.4*
Cc1ccc(NS(=O)(=O)c2ccc(NC(=O)c3ccc(Br)o3)cc2)c(C)c1	1	1.3	-0.18	-2.1
Cc1ccc(-c2nc3sc4c(N)ncnc4c3c3c2CCCC3)cc1	0.9	nt	nt	-0.91
Cc1cc2cc(CN(Cc3ccco3)C(=O)NCc3ccccc3)c(=O)[nH]c2cc1C	1.4	0.056	0.97	-7.4*
